This is a sample that favours compounds with a hit; in the whole collection about 2.3% have one here.
A549 tox – Nrf2 qHTS screen for inhibitors: counterscreen for cytotoxicity. Potency, µM (titrated, usually from 46 µM), actives largely listed as inhibitors. A549 ARE-Fluc cells, CellTiter-Fluor viability, 18-24 h. 0.16% of 390,000 active
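Cytotoxicity counterscreen: CellTiter-Fluor fluorescence was measured in A549 ARE_Fluc cells after 18-24 h of compound exposure in a concentration series. The subsequent BugLite luminescent read reports ARE-luciferase activity.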
Nrf2 ARE act – qHTS of Nrf2 Activators. AREc32 ARE-luciferase reporter (MCF7-derived line), luminescence, 24 h. Potency, µM (series often up to 46.1 µM), usual class: activators. 0.31% of 410,000 active. AID 624171, 2012; further: nearly all actives have a fitted effect of over 65% in size
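For detection, Steady-Glo was added and plates sat 30 min at RT; before that, AREc32_Fluc cells grown overnight in OPTI-MEM/5% FBS had been treated with 23 nL compound for 24 hr at 37 deg C.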
miR-21 act – qHTS Assay for Modulators of miRNAs and/orActivators of miR-21 | HeLa miR-21 FLuc reporter, luciferase, 48 h | Potency, µM (series often up to 38.3 µM), usual class: activators | 340,000 tested, under 10 active | AID 2288, 2010;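 further: miR-21 action dims this reporter so a rising signal means less miR-21 action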
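HeLa cells stably expressing CMV-driven firefly luciferase with a downstream miR-21 binding sequence, endogenously expressing miR-21, were treated with titrations (up to about 40uM final) for 48 hours at 37 degree Celsius. Luciferase luminescence was read after lysis.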
Mito fusion yeast – qHTS Assay for Small Molecule Inhibitors of Mitochondrial Division or Activators of Mitochondrial Fusion; S. cerevisiae fusion-defective mutant growth rescue, CellTiterGlo 48 h; Potency, µM (highest dose often 46.1 µM), hits mostly activators; 0.23% of 320,000 active; AID 485298, 2010; further: nearly all actives have a fitted effect of over 45% in size
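Growth-rescue viability read-out: after 48 h at the non-permissive 37C in glycerol/ethanol YPEG, yeast mitochondrial fusion mutants are measured by CellTiterGlo luminescence; compounds (23 nl pinned per well) restoring growth score as division inhibitors or fusion activators.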
Nrf2 inh – Nrf2 qHTS screen for inhibitors | A549 ARE-Fluc reporter, luciferase luminescence, 18-24 h | Potency, µM (top dose mostly 46 µM), hits mostly inhibitors | 2.1% of 360,000 active; further: nearly all actives have a fitted effect of over 60% in size
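Reporter: ARE-Fluc in A549. Exposure: 18-24 h, 37 °C, 5% CO2, 5% FBS OPTI-MEM. Readouts: fluorescent cytotoxicity (CellTiter-Fluor), then luminescent Nrf2 signal after BugLite.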
Numbers stand for hits; - = inactive; ? = inconclusive; . = no result given; ! = not confirmed by another sample; [ ] = dose if it differs, or a comment. The call rests on the fitted dose curve; in most records, active means well fitted curve in the direction sought with a large enough effect; inconclusive means small, poorly fitted or top-dose-only effect, or another doubt; inactive means no such curve, though single readings can be large; an effect the other way counts as inactive or inconclusive.

SMILES | A549 tox | Nrf2 ARE act | miR-21 act | Mito fusion yeast | Nrf2 inh
CN1CC(c2ccc(Cl)c(Cl)c2)[C@@]2(COc3ccccc3C2=O)[C@@]12C(=O)Nc1ccccc12 (stereo partly specified) | ? | - | - | - | 18µM
CC(C)(C)OC(=O)CNC(=O)c1[nH]cnc1C(=O)NCCCCCNC(=O)OC(C)(C)C | - | - | ? | - | 26µM
COc1cccc(-c2nc3c(c(SCc4ccccc4)n2)Cc2c(CO)cnc(C)c2O3)c1 | - | - | - | . | ?
Cc1cccc(Cl)c1NC(=O)N1CCN(c2ccnc3cc(Cl)ccc23)CC1 | - | - | - | - | 9.2µM
Fc1cccc(Cl)c1/C=N/Nc1ccccn1 | - | ? | - | - | ?
CC(C)(C)c1ccc(C(=O)N2CCC(NC(=O)c3ccccc3)CC2)cc1 | - | - | - | 35µM | -
COC(=O)c1c(Oc2ccc(OC)cc2)nnc(-c2ccccc2)c1-c1ccccc1 | - | - | ? | . | ?
COc1ccccc1N(CC(=O)NCCSCc1ccccc1)S(=O)(=O)c1ccc(C)cc1 | - | - | ? | - | 15µM!
CCN(CC)c1ccc2c(c1)oc(=O)c1c(Cl)cc(=O)oc12 | ? | 8.9µM | - | - | -
Nc1nccc(/C=C/c2c(F)cccc2Cl)n1 | - | 10µM | - | - | ?
O=C(O)CCNc1cc(N2CCN(C(=O)c3ccco3)CC2)c2noc3c2c1C(=O)c1ccccc1-3 | 18µM | - | - | - | ?
CCNc1nc(C#N)nc(N2CCOCC2)n1 | - | . | . | . | 16µM
O=C1C(Cl)=C(NCCCO)C(=O)c2ccccc21 | - | - | - | - | .
Brc1ccc(-c2nc3ccccc3s2)s1 | - | 11µM | - | - | ?
COc1ccc(NC(=O)CSc2ccc3ccccc3c2)cc1S(=O)(=O)N1CCCCC1 | - | - | - | - | 7.3µM
Cc1ccc(NS(=O)(=O)c2ccc(-c3ccccc3)cc2)cc1C | - | . | . | . | ?
O=C(NCCc1nc2ccccc2n1CCCOc1ccccc1Cl)C1CCCCC1 | - | . | . | . | ?
COC(=O)c1cc2c(n1S(=O)(=O)c1ccc(C)cc1)C(=O)C(=O)c1[nH]cc(C(=O)OCc3ccccc3)c1-2 | 4.1µM | - | . | . | 4.1µM
Cc1csc2c(N3CCN(C(=O)c4ccc(C(C)(C)C)cc4)CC3)ncnc12 | - | - | - | - | -
CCc1ccc(OCCCCn2c(CCNC(=O)C3CCCCC3)nc3ccccc32)cc1 | - | . | . | . | -
Cn1c(N)c(C(=O)COC(=O)c2cc(C(F)(F)F)nc3ccccc23)c(=O)n(Cc2ccccc2)c1=O | - | - | - | - | 21µM
O=C(Nc1ccc(F)cc1)c1nsc(Cl)c1Cl | - | ? | - | - | ?
N#Cc1ccsc1NC(=O)CSc1ncn[nH]1 | -[1.84 µM] | - | - | - | -
Cc1c(CC(=O)NCCCCCC(=O)O)c(=O)oc2cc3c(cc12)CCC(C)(C)O3 | - | - | - | - | 10µM
COc1ccc(S(=O)(=O)N2CCC(Oc3ccc(-n4cnnn4)cc3)CC2)cc1 | - | - | - | . | ?
SMILES | A549 tox | Nrf2 ARE act | miR-21 act | Mito fusion yeast | Nrf2 inh
Oc1cccc2ccc(/C=C/c3ccccc3Cl)nc12 | - | ? | - | - | -
Cc1cc(C(C)(C)C)cc(C)c1S(=O)(=O)N1CC(=O)Nc2ccccc21 | - | - | - | - | -
CC(C)(C)OC(=O)NCCCNc1ncnc2ccc(-c3ccc4c(c3)OCO4)cc12 | - | . | . | . | -
O=C(NCc1ccccc1Cl)c1ccc2c(c1)nnn2C1CCCC1 | - | - | - | . | ?
Cc1c(CC(=O)NCCCC(=O)O)c(=O)oc2cc3c(cc12)CCC(C)(C)O3 | - | - | ? | - | 18µM
Cc1ccc(NC(=O)CN2CCCC2c2cccs2)cc1S(=O)(=O)N1CCCCC1 (stereo unspecified) | - | - | . | - | 21µM
O=C1CN(C(=O)Cc2ccc(F)cc2)C(c2ccccc2)c2cc(Cl)ccc2N1 (stereo unspecified) | - | - | ? | . | -[9.27 µM]
Cc1ccc(S(=O)(=O)N(C)c2ccc(OCC(=O)Nc3nc4c(ccc5ccccc54)s3)cc2)cc1 | - | - | - | - | -
Cc1ccc(NC(=O)COc2cccc(-n3cnnn3)c2)cc1S(=O)(=O)N1CCOCC1 | - | - | . | - | 23µM
CCc1ccc(NC(=O)N(CCN2CCOCC2)Cc2ccc3c(c2)CCCN3CC)cc1 | 16µM | - | - | - | ?
COc1ccc(-c2nc3ccccc3c(=O)n2Cc2ccc(CNC(=O)CO)cc2)cc1COc1ccc(NC(C)=O)cc1 | - | . | . | . | ?
CC(C)C(=O)N1CCN(c2nc(-c3ccc(Cl)cc3)cs2)CC1 | - | - | - | - | ?
O=S(=O)(c1ccccc1)N1CCC(Oc2ccc(-n3cnnn3)cc2)CC1 | - | - | - | 35µM | ?
O=c1cc2oc3cc(O)c(O)cc3c(-c3ccccc3[N+](=O)[O-])c-2cc1O | 5.2µM | - | ? | - | 3.3µM
CCC1(c2ccccc2)SCC(c2ccccc2)=NC1=O (stereo unspecified) | - | - | . | . | 18µM
COc1ccc2c(c1)c(=O)c(C(=O)c1ccc(Cl)cc1)cn2CC(=O)Nc1ccc2c(c1)OCCO2 | - | - | - | . | -
CNc1ccc(Br)cc(C(=O)/C=C/c2cc(OC)ccc2OC)c1=O | ? | 14µM | - | - | ?
COc1cccc(-c2c(C#N)c(N)nc3c2c(C)nn3-c2ccccc2)c1O | ? | - | - | - | 26µM
COc1ccccc1NS(=O)(=O)c1ccc(C(=O)N2CCCCCC2)cc1 | - | - | . | . | 10µM
CC(C)Cn1c(N)c(C(=O)COC(=O)c2c(F)cccc2F)c(=O)n(C)c1=O | - | - | - | - | -
N#Cc1ccc(NC(=O)COC(=O)C2Cc3ccccc3CN2C(=O)c2ccccc2)cc1 (stereo unspecified) | ? | - | - | - | 7.3µM
CCOc1ccc(N(CC(=O)Nc2cccc(OC)c2)S(=O)(=O)c2c(C)noc2C)cc1 | - | - | - | - | ?
O=C(Nc1ccccc1Cl)C1CCN(c2nc3ccccc3nc2C(F)(F)F)CC1 | - | - | - | . | -
O=C(CCn1nc(-c2ccccc2)c2ccccc2c1=O)Nc1ccccc1 | - | - | - | . | -
COc1cccc(-c2csc(N3CCN(C(=S)Nc4ccc(Cl)cc4)CC3)n2)c1 | - | - | - | - | 21µM
SMILES | A549 tox | Nrf2 ARE act | miR-21 act | Mito fusion yeast | Nrf2 inh
N#Cc1ccccc1NC(=O)c1cc2c(=O)n3ccccc3nc2s1 | - | - | - | . | -
Cc1ccc(C)c(S(=O)(=O)Nc2ccccc2C(=O)Nc2ccccc2N2CCOCC2)c1 | - | - | - | - | 23µM
CC(=O)C1=C(O)C(=O)N(Cc2cccnc2)C1c1ccccc1Cl (stereo unspecified) | - | - | - | - | ?
Cn1cc(S(=O)(=O)N2CCCCC2)cc1C(=O)NCc1ccc(Cl)cc1 | - | - | ? | . | ?
CCN1C(=O)c2cccc3c(S(=O)(=O)N(C(C)=O)c4ccc(OC(C)=O)cc4)ccc1c23 | - | - | . | . | 26µM
CC(C)Cn1c(N)c(C(=O)COC(=O)c2ccccc2C(=O)c2ccccc2)c(=O)n(C)c1=O | - | - | . | . | 13µM
COc1cccc(-c2csc(N3CCN(C(=S)Nc4ccccc4)CC3)n2)c1 | - | - | - | - | -

Screens as filed in PubChem.
